Test [1] is described as follows: qHTS assay to identify small molecule agonists of the RXR signaling pathway - cell viability counter screen (AID 1159529).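 Also: HEK 293T cells carrying an RXR-alpha UAS beta-lactamase reporter; series mostly up to about 77 µM; nearly all actives have a fitted effect of over 50% in size.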 The procedure, abridged:
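In this parallel viability measure, GeneBLAzer RXR-alpha HEK 293T cells (2% charcoal-stripped FBS) were given a 5 hr preincubation, treated with compounds 16 hr at 37 C, and read by CellTiter-Glo luminescence.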

Test [2] in a line: qHTS assay to identify small molecule antagonists of the retinoid acid receptor (RAR) signaling pathway - cell viability counter screen (AID 1159551). Also: nearly all actives have a fitted effect of over 35% in size. In outline:
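C3RL4 RARE-luciferase cells, 1,000/well, incubated overnight, then dosed with compound plus 1 uM retinol (final). After 6 hr at 37 C, viability read by CellTiter-Glo ATP luminescence following 30 min at room temperature.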
In general terms: Quantitative high-throughput screening tests each substance at several concentrations.

Test [3] is described as follows: qHTS assay to identify small molecule antagonists of the retinoic acid receptor (RAR) signaling pathway (AID 1159552; also: nearly all actives have a fitted effect of over 50% in size; also: potency is read from the fitted curve at half-maximal effect). In outline: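 C3RL4 RARE-luc cells, overnight plating; retinol 1 uM final added right after compound; 6 hr 37 C; luciferase read at 30 min RT.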
A short description of test [4]: qHTS assay to identify small molecule agonists of the retinoic acid receptor (RAR) signaling pathway (AID 1159553). In outline: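 C3RL4 RARE-luciferase cells were seeded at 1,000/well and grown overnight at 37 C, then exposed to compounds for 6 hr at 37 C, 5% CO2. Luciferase reagent was added and luminescence was read after 30 min at room temperature.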
Test [5] in a line: qHTS assay to identify small molecule antagonists of the estrogen related receptor (ERR) signaling pathway from Tox21 library - cell viability counter screen (AID 1224834). Also: nearly all actives have a fitted effect of over 30% in size. Also: potency is read from the fitted curve at half-maximal effect. In outline: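 ERR reporter cells, 2,000 per well, rested 6 h, then exposed to compound in DMSO for 17.5 hours at 37 C. Viability read as fluorescence after 30 min with CellTiter-Fluor.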
For test [6], the target named is Luciferin 4-monooxygenase (Photinus pyralis) (UniProt P08659). As to the kind of experiment: qHTS assay to identify small molecule inhibitors of firefly luciferase (AID 1224835). Also: series mostly up to about 120 µM; nearly all actives have a fitted effect of over 25% in size. The procedure, abridged: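 Biochemical qHTS: compounds run as interplate titrations against purified firefly enzyme, with D-luciferin and ATP each at its KM concentration. Light output recorded by CCD imaging.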
Luciferin 4-monooxygenase (Photinus pyralis), sequence (P08659 whole entry, looked up): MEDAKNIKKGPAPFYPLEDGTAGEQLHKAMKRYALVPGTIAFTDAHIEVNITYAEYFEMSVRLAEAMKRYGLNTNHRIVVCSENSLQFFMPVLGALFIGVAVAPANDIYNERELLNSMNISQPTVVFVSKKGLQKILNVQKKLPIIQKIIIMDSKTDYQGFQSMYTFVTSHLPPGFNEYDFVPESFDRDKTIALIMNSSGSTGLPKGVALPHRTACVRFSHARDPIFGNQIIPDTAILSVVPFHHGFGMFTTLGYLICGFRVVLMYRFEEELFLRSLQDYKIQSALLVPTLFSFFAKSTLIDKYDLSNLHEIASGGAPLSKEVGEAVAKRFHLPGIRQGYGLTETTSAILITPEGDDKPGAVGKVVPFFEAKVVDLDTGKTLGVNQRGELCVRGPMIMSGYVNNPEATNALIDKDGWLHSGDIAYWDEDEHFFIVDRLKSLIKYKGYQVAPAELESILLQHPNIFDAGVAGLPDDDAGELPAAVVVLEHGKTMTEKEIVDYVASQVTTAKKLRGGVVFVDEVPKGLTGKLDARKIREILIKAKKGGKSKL

Test [7] is described as follows: qHTS assay to identify small molecule agonists of the constitutive androstane receptor (CAR) signaling pathway - cell viability counter screen (AID 1224836). Also: series mostly up to about 92 µM; nearly all actives have a fitted effect of over 45% in size. The procedure, abridged: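 Using CellTiter-Fluor, viability of HepG2 cells harbouring hCAR and CYP2B6-2.2kb was measured following 23 h incubation with a 15-concentration compound series plus PK11195 (0.75 uM final).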

The nature of test [8]: qHTS assay to identify small molecule antagonists of the constitutive androstane receptor (CAR) signaling pathway - cell viability counter screen (AID 1224837). Also: series mostly up to about 92 µM; nearly all actives have a fitted effect of over 45% in size. The procedure, abridged: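 HepG2 cells stably carrying hCAR and CYP2B6-2.2kb reporter, stimulated with 50 nM CITCO and compounds at 15 concentrations for 23 h at 37 C. Viability measured by CellTiter-Fluor fluorescence.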

Test [9] concerns the target Nuclear receptor subfamily 1 group I member 3 (Homo sapiens) (UniProt Q14994). As to the kind of experiment: qHTS assay to identify small molecule antagonists of the constitutive androstane receptor (CAR) signaling pathway (AID 1224838). Also: nearly all actives have a fitted effect of over 40% in size. The procedure, abridged: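 HepG2 cells stably carrying hCAR and a CYP2B6-2.2kb luciferase reporter, seeded 4 hrs before compound (15 concentrations). Stimulated with 50 nM CITCO for 24 hr at 37 C. ONE-Glo luminescence read after 30 min at room temperature.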

Test [10] in a line: qHTS assay to identify small molecule antagonists of the estrogen related receptor signaling pathway with the pleiotropic PPARgamma coactivator (PGC) from Tox21 10K library - cell viability counter screen (AID 1224840; active = well fitted cell-killing curve with a large enough effect in the repeat runs, not every such curve was filed as active; also: nearly all actives have a fitted effect of over 40% in size). In outline: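 PGC/ERR cells (2,000/well) plated 6 h, then compound-treated for 17.5 h at 37 C. Viability measured by CellTiter-Fluor fluorescence after 30 min at 37 C, multiplexed with the pathway assay.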

Test [11] addresses Nuclear receptor subfamily 1 group I member 3 (Homo sapiens) (UniProt Q14994). As to the kind of experiment: qHTS assay to identify small molecule agonists of the constitutive androstane receptor (CAR) signaling pathway (AID 1224839). Also: series mostly up to about 92 µM; nearly all actives have a fitted effect of over 15% in size. The procedure, abridged:
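Double-stable HepG2 cells (hCAR, CYP2B6-2.2kb) seeded 4 h before compound addition. Exposure 24 h with 0.75 uM PK11195 final. Luciferase detected by ONE-Glo.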

The nature of test [12]: qHTS assay to identify small molecule agonists of the estrogen related receptor signaling pathway with the pleiotropic PPARgamma coactivator (PGC) from Tox21 10K library (AID 1224842). Also: nearly all actives have a fitted effect of over 15% in size. The procedure, abridged: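 PGC/ERR reporter cell line, 2,000 cells per well, incubated 6 h at 37 C before 23 nL compound in DMSO was added. After 18 h at 37 C, One-Glo luminescence read following 30 min at room temperature.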

Test [13] concerns the target Thyrotropin receptor (Homo sapiens) (UniProt P16473). Description: qHTS assay to identify small molecule agonists of the thyroid stimulating hormone receptor (TSHR) signaling pathway (AID 1224843; calls by dose curve; also: nearly all actives have a fitted effect of over 45% in size). The procedure, abridged:
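TSHR-HEK293 cells in agonist mode, 30 min room-temperature step, then cAMP measured by competitive HTRF (cAMP-d2 with anti-cAMP cryptate) after 1 h at room temperature. Tested at 15 concentrations in triplicate.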

Test [14] can be described thus: qHTS assay to identify small molecule antagonists of the estrogen related receptor (ERR) signaling pathway - cell viability counter screen (AID 1224818). Also: series mostly up to about 46 µM. In outline: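 ERR cells, 2,000 per well, compound added after 6 h and incubated 17.5 h at 37 C. Viability read by CellTiter-Fluor fluorescence after a further 30 min at 37 C.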
The nature of test [15]: qHTS assay to identify small molecule antagonists of the estrogen related receptor signaling pathway with the pleiotropic PPARgamma coactivator (PGC) cell viability counter screen (AID 1224822; also: series mostly up to about 46 µM). The procedure, abridged:
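PGC/ERR cells rested 6 h, then compound-treated 17.5 h at 37 C. CellTiter-Fluor added for 30 min at 37 C, viability measured by fluorescence intensity.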

The nature of test [16]: qHTS assay to identify small molecule antagonists of the estrogen related receptor (ERR) signaling pathway (AID 1224819;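 also: luminescence from an ERR-driven luciferase reporter measured with One-Glo reagent; series mostly up to about 46 µM; nearly all actives have a fitted effect of over 50% in size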). In outline:
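ERR reporter cell line (NTP) plated at 2,000 cells/well, settled 6 h at 37C/5% CO2, then exposed to LOPAC compounds for 18 h at 37C. One-Glo luciferase luminescence read after 30 min at room temperature.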

The nature of test [17]: qHTS assay to identify small molecule agonists of the estrogen related receptor (ERR) signaling pathway (AID 1224820). In outline:
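ERR reporter cell line (from NTP), 2,000 cells/well, incubated 6 h before compound addition, then 18 h at 37 C. Luminescence measured 30 min after One-Glo reagent at room temperature.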

In test [18] the test system is estrogen-related receptor alpha (ERRalpha) with PGC-1alpha coactivator, human. Description: qHTS assay to identify small molecule antagonists of the estrogen related receptor signaling pathway with the pleiotropic PPARgamma coactivator (PGC) (AID 1224821; calls by dose curve;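 also: series mostly up to about 46 µM; lower luminescence signal means antagonism of PGC/ERR signalling; nearly all actives have a fitted effect of over 50% in size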). In outline:
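PGC/ERR reporter cell line, plated 6 h before compound addition, then exposed 18 h at 37 °C. Luciferase activity read by luminescence 30 min after One-Glo addition; decrease indicates antagonism.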

Test [19] in a line: qHTS assay to identify small molecule agonists of the estrogen related receptor signaling pathway with the pleiotropic PPARgamma coactivator (PGC) (AID 1224823). In outline:
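PGC/ERR reporter cells seeded 6 h, then exposed to compounds (23 nL in DMSO) for 18 h at 37 C. One-Glo luciferase luminescence read after 30 min at room temperature.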

The record followed here is PubChem BioAssay (Tox21).

Inconclusive results are not listed. Unmarked numbers belong to inactive results. The source made the active and inactive calls. Unless noted, calls follow the shape of the dose curve; as a rule, active = well fitted curve in the direction sought with a large enough effect in the repeat runs; inconclusive = weak or mixed curves; inactive = no such curve, though single readings can be large; an effect the other way counts as inactive or inconclusive.
% is scaled to controls: 0 for no effect and ±100 for the full control effect.

Nuclear receptor subfamily 1 group I member 3 (Homo sapiens), sequence (Q14994 whole entry, looked up): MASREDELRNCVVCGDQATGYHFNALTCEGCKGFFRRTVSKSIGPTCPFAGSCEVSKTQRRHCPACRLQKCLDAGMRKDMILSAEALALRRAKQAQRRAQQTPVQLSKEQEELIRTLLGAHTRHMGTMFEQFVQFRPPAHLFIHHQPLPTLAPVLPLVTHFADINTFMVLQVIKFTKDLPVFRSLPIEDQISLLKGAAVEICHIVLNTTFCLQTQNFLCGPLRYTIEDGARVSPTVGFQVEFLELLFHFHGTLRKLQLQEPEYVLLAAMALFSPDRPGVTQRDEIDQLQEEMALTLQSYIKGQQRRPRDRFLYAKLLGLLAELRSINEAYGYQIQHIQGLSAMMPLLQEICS
Thyrotropin receptor (Homo sapiens), sequence (P16473 whole entry, looked up): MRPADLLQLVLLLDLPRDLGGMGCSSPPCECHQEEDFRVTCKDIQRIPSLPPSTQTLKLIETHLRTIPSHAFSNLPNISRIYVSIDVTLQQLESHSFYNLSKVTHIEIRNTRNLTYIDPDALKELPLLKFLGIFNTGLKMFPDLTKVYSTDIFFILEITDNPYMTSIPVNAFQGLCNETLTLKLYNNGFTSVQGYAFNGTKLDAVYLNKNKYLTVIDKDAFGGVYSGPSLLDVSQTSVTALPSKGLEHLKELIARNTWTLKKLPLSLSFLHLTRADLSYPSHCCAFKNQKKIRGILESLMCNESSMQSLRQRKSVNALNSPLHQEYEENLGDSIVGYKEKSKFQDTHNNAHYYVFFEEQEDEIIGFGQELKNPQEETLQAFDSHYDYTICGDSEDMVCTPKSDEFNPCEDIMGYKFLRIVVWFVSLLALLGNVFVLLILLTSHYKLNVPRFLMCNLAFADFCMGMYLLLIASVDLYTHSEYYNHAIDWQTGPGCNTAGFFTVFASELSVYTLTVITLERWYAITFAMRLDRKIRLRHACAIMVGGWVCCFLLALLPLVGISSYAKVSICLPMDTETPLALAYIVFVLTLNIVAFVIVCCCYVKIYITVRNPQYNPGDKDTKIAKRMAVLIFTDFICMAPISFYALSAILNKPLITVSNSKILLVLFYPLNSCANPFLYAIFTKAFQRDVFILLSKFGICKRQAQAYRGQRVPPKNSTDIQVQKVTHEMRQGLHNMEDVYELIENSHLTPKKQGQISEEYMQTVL

As to `CC1(c2ccccc2)OC(C(=O)O)=CC1=O` (stereo unspecified), the Potency result in test [1], in test [2], in test [3], in test [4], in test [5] and in test [6] was “inactive” throughout. The Potency entry in test [7], in test [8], in [9] and in test [10] was “inactive” throughout.

For the compound `C[Si](C)(CCCN)O[Si](C)(C)CCCN`, the Potency result in test [1], in test [2], in test [3], in test [4], in test [5] and in [6] was “inactive” throughout. The Potency entry in [7], in test [8], in [9], in test [11], in test [10] and in test [12] was “inactive” in each case. Besides, the Potency result in test [13] was “inactive”.

Turning to `OCCNCc1ccccc1`, the Potency entry in test [1], in test [2], in test [3], in test [4], in [5] and in test [6] was “inactive” throughout. Further, the Potency result in [7], in [8], in test [9], in test [11] and in test [10] was “inactive” throughout.

Take `CCCCCCCC/C=C\CCCCCCCC(=O)OCC`: the Potency entry in [1], in [2], in test [3], in test [4], in test [5] and in [6] was “inactive” throughout. Moreover, the Potency result in [7], in test [8], in test [9], in [11], in test [10] and in test [12] was “inactive” each time. For the same compound, the Potency result in test [13] is “inactive”.

Regarding `CCCCc1ncc(/C=C(\Cc2cccs2)C(=O)O)n1Cc1ccc(C(=O)O)cc1`, the Potency result in [1], in test [2], in [3], in test [4], in [5] and in [6] was “inactive” in each case. For the same compound, the Potency result in [7], in [8], in test [9], in test [11], in [10] and in test [13] was “inactive” throughout. Further, the result in [14] and in test [15] was inactive.

For the compound `C=CC1CC2C=CC1C2` (stereo unspecified), the Potency entry in test [1], in test [2], in test [3], in test [4], in [5] and in test [6] was “inactive” throughout. Further, the Potency result in [7], in test [8], in test [9], in [11] and in test [10] was “inactive” each time.

On to `CCOC(=O)C(=O)CCc1ccccc1`, for which the Potency entry in [1], in test [2], in [3], in test [4], in [5] and in test [6] was “inactive” throughout. Also, the Potency result in test [7], in test [8], in test [9], in [11] and in test [10] was “inactive” each time.

With `NCC(=O)O`, the activity change, negative = cytotoxicity in test [1] is 4.74% [at 15.8 µM]; in [2] it was -0.228% [at 19 µM]; in test [8] it was -8.8% [at 19 µM]. Besides, the activity, negative = inhibition in test [3] was 0.472% [at 19 µM]; in [9] it was -5.57% [at 19 µM]. Further, the Potency entry in test [4] is “inactive”. Also, the viability change, negative = cytotoxic in [5] is 2.45% [at 19 µM]; in test [7], -11.9% [at 19 µM]; in test [10] it was 0.187% [at 19 µM]. Moreover, the activity change, negative = inhibition in [6] was -0.476% [at 23.6 µM].

In the case of `COc1cc(C(=O)OCCCN2CCCN(CCCOC(=O)c3cc(OC)c(OC)c(OC)c3)CC2)cc(OC)c1OC`, the Potency result in test [1], in [2], in [16], in test [18], in test [6] and in test [7] was “inactive” each time. The Potency result in test [9], in test [11] and in test [12] was “inactive” throughout. Also, the figures for the Potency in test [3] and in test [5] were 13.3 µM (active) and 23.7 µM (active), respectively. Besides, the call in test [17] and in test [19] was inactive.
